The source made the active and inactive calls.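 The calls were made as follows, unless noted: active = z-score of at least 1.8 in each of two replicates, scored against plate mean and spread of sample wells; inactive = the rest.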

The test system of experiment [1] is Aerobactin synthetase IucA (Klebsiella pneumoniae). The experiment is described as follows: IucA aerobactin synthetase inhibitors, biochemical, Tocris library, absorbance (AID 1345561; call rule not given here;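 also: 100% = enzyme without compound and 0% = no enzyme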). The conditions noted are these: purified IucA enzyme assay, absorbance (OD) read-out; stronger effect = lower value;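 tested at 8 µM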.
The nature of experiment [2]: sensitizers of A549 cells to miR-34 induction, primary screen, imaging, A549 dox-inducible miR-34, nuclei and caspase counts (AID 1347080;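 active = compounds whose cell count with miR-34 switched on is under 0.7 times the count with it off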). The note with it: A549 miR-34 inducible, Hoechst nuclei count, 48 h.
Experiment [3] in a line: viability rescue of complex I mutant cybrids, primary screen, cell-based, galactose medium, ATP luminescence (AID 1645843).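 Also: positive z means more ATP and so rescue of galactose-driven cybrid death.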 The note with it: complex I mutant cybrid cells, 72 h, stronger effect = higher value.
[4] abbreviates: stronger effect = lower value, cell number ratio, induced over uninduced.
The mark [5] stands for this setting: measured here: relative caspase fold change +Dox/-Dox.
The mark [6] stands for this setting: measured here: total cells with miR-34 induction, stronger effect = lower value.
The mark [7] stands for this setting: measured here: total cells without miR-34 induction.

Regarding `CC(C)n1cnc2c(C(=O)N[C@H]3CN4CCC3CC4)cc(Cl)cc21`, the remaining activity (in general, the signal under treatment as a percentage of the control signal) in experiment [1] is 102% (inactive). Moreover, the values for the fold change in experiment [2] (setting [4]) and in experiment [2] (setting [5]) were 0.928 (inactive) and 0.88, respectively. Further, the cell count in experiment [2] (setting [6]) came to 8010; in experiment [2] (setting [7]), 8630. For the same molecule, the z-score in experiment [3] is 2.03 (inactive).
On to `Cc1ccc2c(c1)C1(CCN(CCc3nc(-c4ccccc4)oc3C)CC1)OC(=O)N2`, for which, in experiment [1], the remaining activity is 95% (inactive). The fold change in experiment [2] (setting [4]) was 0.966 (inactive); in experiment [2] (setting [5]), 1.87. For the same molecule, the cell count turned out to be 5420 in experiment [2] (setting [6]) and 5610 in experiment [2] (setting [7]). Further, the z-score in experiment [3] is -0.635 (inactive).
As to `CC(C(=O)OC1CC2CCC(C1)N2C)c1ccc(Br)cc1` (centres undefined), in experiment [1], the remaining activity was 87.5% (inactive). For the same molecule, the fold change is 0.964 (inactive) in experiment [2] (setting [4]) and 0.964 in experiment [2] (setting [5]). Also, the values for the cell count in experiment [2] (setting [6]) and in experiment [2] (setting [7]) were 8760 and 9090, respectively. In addition, the z-score in experiment [3] is -0.795 (inactive).
In the case of `COC1CCC2NC(C(=O)c3ccccc3)CC2C1` (centres undefined), the remaining activity in experiment [1] was 86.6% (inactive). Further, the fold change in experiment [2] (setting [4]) was 1.14 (inactive); in experiment [2] (setting [5]), 0.708. The cell count in experiment [2] (setting [6]) is 1500; in experiment [2] (setting [7]) it was 1320. The z-score in experiment [3] is 0.23 (inactive).
Turning to `CCN1C[C@]2(COC(=O)c3ccccc3N3C(=O)C[C@H](C)C3=O)CC[C@H](OC)[C@]34C2[C@H](OC)[C@](O)([C@H]13)[C@@]1(O)C[C@H](OC)[C@H]2C[C@@H]4[C@@H]1[C@H]2OC`, the remaining activity in experiment [1] is 128% (inactive). Also, the fold change in experiment [2] (setting [4]) was 0.94 (inactive); in experiment [2] (setting [5]) it was 0.834. Moreover, the results for the cell count in experiment [2] (setting [6]) and in experiment [2] (setting [7]) were 8220 and 8740, respectively. For the same molecule, the z-score in experiment [3] was -0.21 (inactive).
For `Cc1cc(C)cc(C(=O)OC2CC3CCC(C2)N3C)c1` (centres undefined), in experiment [1], the remaining activity is 86.6% (inactive). The fold change in experiment [2] (setting [4]) is 0.914 (inactive); in experiment [2] (setting [5]), 1.01. The cell count in experiment [2] (setting [6]) worked out at 8100; in experiment [2] (setting [7]), 8850. Moreover, the z-score in experiment [3] was -0.125 (inactive).
For `CCOC(=O)c1ncn2c1CN(C)C(=O)c1cc(N=[N+]=[N-])ccc1-2`, the remaining activity in experiment [1] is 97.3% (inactive). The fold change in experiment [2] (setting [4]) is 0.891 (inactive); in experiment [2] (setting [5]), 1.09. In addition, the cell count in experiment [2] (setting [6]) worked out at 7930; in experiment [2] (setting [7]), 8900. Further, the z-score in experiment [3] was 0.06 (inactive).
For the molecule `O=C(O)/C=C/CO`, the remaining activity in experiment [1] is 109% (inactive). The results for the fold change in experiment [2] (setting [4]) and in experiment [2] (setting [5]) were 0.992 (inactive) and 0.9, respectively. Further, the cell count in experiment [2] (setting [6]) worked out at 9440; in experiment [2] (setting [7]) it was 9510. Also, the z-score in experiment [3] was -0.335 (inactive).
Turning to `Cc1ccc2c(c1)Cc1c(C(=O)NC3CCCCC3)nn(-c3ccc(Cl)cc3Cl)c1-2`, the remaining activity in experiment [1] was 103% (inactive). The fold change was 0.986 (inactive) in experiment [2] (setting [4]) and 1.35 in experiment [2] (setting [5]). Besides, the cell count was 8570 in experiment [2] (setting [6]) and 8690 in experiment [2] (setting [7]). Moreover, the z-score in experiment [3] is -0.01 (inactive).
Consider `Clc1ccc(C2=CCCC3CCC2N3)cn1` (centres undefined), for which the remaining activity in experiment [1] was 101% (inactive). The fold change in experiment [2] (setting [4]) was 0.907 (inactive); in experiment [2] (setting [5]), 0.911. For the same molecule, the cell count in experiment [2] (setting [6]) was 9190; in experiment [2] (setting [7]), 10100. Moreover, the z-score in experiment [3] was 0.365 (inactive).
In the case of `O=C(O)Cc1cccnc1C(=O)O`, the remaining activity in experiment [1] was 108% (inactive). Moreover, the fold change in experiment [2] (setting [4]) is 0.98 (inactive); in experiment [2] (setting [5]), 0.669. Besides, the cell count in experiment [2] (setting [6]) is 8790; in experiment [2] (setting [7]) it was 8970. In experiment [3], the z-score is 0.32 (inactive).
Consider `CCOC(=O)c1ncc2[nH]c3ccc(OCc4ccccc4)cc3c2c1COC`, for which the remaining activity in experiment [1] was 105% (inactive). The values for the fold change in experiment [2] (setting [4]) and in experiment [2] (setting [5]) were 0.974 (inactive) and 1.71, respectively. Further, the cell count was determined as 2080 in experiment [2] (setting [6]) and 2130 in experiment [2] (setting [7]). Moreover, in experiment [3], the z-score was -0.79 (inactive).
Consider `CN1[C@@H]2CC[C@H]1CC(OC(=O)N1Cc3ccccc3NC1=O)C2` (some centres undefined), for which, in experiment [1], the remaining activity is 119% (inactive). In addition, the results for the fold change in experiment [2] (setting [4]) and in experiment [2] (setting [5]) were 0.979 (inactive) and 1.11, respectively. Also, the cell count in experiment [2] (setting [6]) is 8310; in experiment [2] (setting [7]) it was 8490. In experiment [3], the z-score was 0.365 (inactive).
Take `CCCN(CCC)[C@@H]1CCc2c(OC)cccc2[C@@H]1C`: in experiment [1], the remaining activity was 103% (inactive). Moreover, the values for the fold change in experiment [2] (setting [4]) and in experiment [2] (setting [5]) were 0.92 (inactive) and 0.674, respectively. The cell count worked out at 8420 in experiment [2] (setting [6]) and 9160 in experiment [2] (setting [7]). In addition, the z-score in experiment [3] is 0.925 (inactive).
Take `Cc1[nH]cnc1CCN`: the remaining activity in experiment [1] is 109% (inactive). Besides, the fold change in experiment [2] (setting [4]) was 0.956 (inactive); in experiment [2] (setting [5]) it was 1.94. Also, the results for the cell count in experiment [2] (setting [6]) and in experiment [2] (setting [7]) were 10000 and 10500, respectively. Further, the z-score in experiment [3] was 0.125 (inactive).
Turning to `C(=C\c1ccccc1)/CN1CCN(CCOC(c2ccccc2)c2ccccc2)CC1`, the remaining activity in experiment [1] was 119% (inactive). Besides, the results for the fold change in experiment [2] (setting [4]) and in experiment [2] (setting [5]) were 0.938 (inactive) and 0.604, respectively. The cell count in experiment [2] (setting [6]) was 5420; in experiment [2] (setting [7]), 5780. For the same molecule, the z-score in experiment [3] is -1.21 (inactive).
On to `CC(C)(Cc1c[nH]c2ccc(Cl)cc12)NCCOc1ccccc1OCC1CC1`, for which the remaining activity in experiment [1] was 119% (inactive). Also, the fold change was 0.921 (inactive) in experiment [2] (setting [4]) and 1.09 in experiment [2] (setting [5]). In addition, the cell count in experiment [2] (setting [6]) came out at 226; in experiment [2] (setting [7]) it was 246. Moreover, the z-score in experiment [3] is -1.23 (inactive).
For the molecule `CN1Cc2ccccc2[C@@H]2c3cccc4[nH]cc(c34)C[C@H]21`, the remaining activity in experiment [1] was 114% (inactive). In addition, the fold change in experiment [2] (setting [4]) is 0.936 (inactive); in experiment [2] (setting [5]), 0.677. In addition, the cell count is 4560 in experiment [2] (setting [6]) and 4870 in experiment [2] (setting [7]). Besides, the z-score in experiment [3] was -0.7 (inactive).
Turning to `Cc1[nH]c2ccc(Cl)cc2c1C1=CCNCC1`, the remaining activity in experiment [1] was 103% (inactive). Besides, the fold change was 0.919 (inactive) in experiment [2] (setting [4]) and 1.4 in experiment [2] (setting [5]). Moreover, the figures for the cell count in experiment [2] (setting [6]) and in experiment [2] (setting [7]) were 7850 and 8550, respectively. The z-score in experiment [3] is -0.42 (inactive).

Source of the values: PubChem BioAssay.
